Inconclusive results are not listed. Values without a mark were called inactive. Calls of active or inactive are those of the source. The call rests on the fitted dose curve; in most records, active means well fitted cell-killing curve with a large enough effect; inconclusive means small, poorly fitted or top-dose-only effect, or effect the other way; inactive means no such curve, though single readings can be large or run the other way.
Experiments:
[1] = Quantitative High-Throughput drug screen in 47 multiple myeloma cell lines against the NCATS MIPE library collection: KMS28PE_JCRB cell viability assay (AID 1918983); further: nearly all actives have a fitted effect of over 35% in size
Outline: (§1)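 ATP-based CellTiter-Glo luminescence after 48 h drug exposure (37 °C, 5% CO2) of 500 myeloma cells per well. DMSO-only wells set 100% viability, media-only wells 0%; MIPE 4.0 library added by pin tool.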

[2] = Quantitative High-Throughput drug screen in 47 multiple myeloma cell lines against the NCATS MIPE library collection: KMS34_JCRB cell viability assay (AID 1918985); further: nearly all actives have a fitted effect of over 40% in size
Outline: as §1

[3] = Quantitative High-Throughput drug screen in 47 multiple myeloma cell lines against the NCATS MIPE library collection: SKMM1_PLB cell viability assay (AID 1919863); conditions: SKMM1 myeloma viability, CellTiter-Glo ATP, 48 h; viability: stronger effect = lower value; further: nearly all actives have a fitted effect of over 35% in size
Outline: as §1

[4] = Quantitative High-Throughput drug screen in 47 multiple myeloma cell lines against the NCATS MIPE library collection: U266_ATCC cell viability assay (AID 1919864); further: nearly all actives have a fitted effect of over 35% in size
Outline: as §1

[5] = Quantitative High-Throughput drug screen in 47 multiple myeloma cell lines against the NCATS MIPE library collection: XG6_PLB cell viability assay (AID 1919865); further: nearly all actives have a fitted effect of over 40% in size
Outline: as §1

[6] = Quantitative High-Throughput drug screen in 47 multiple myeloma cell lines against the NCATS MIPE library collection: XG1_PLB cell viability assay (AID 1919866); further: nearly all actives have a fitted effect of over 35% in size
Outline: as §1

[7] = Quantitative High-Throughput drug screen in 47 multiple myeloma cell lines against the NCATS MIPE library collection: VP6_DJ cell viability assay (AID 1919867); further: nearly all actives have a fitted effect of over 40% in size
Outline: as §1

[8] = Quantitative High-Throughput drug screen in 47 multiple myeloma cell lines against the NCATS MIPE library collection: PE2_PLB cell viability assay (AID 1919869); further: nearly all actives have a fitted effect of over 35% in size
Outline: as §1

[9] = Quantitative High-Throughput drug screen in 47 multiple myeloma cell lines against the NCATS MIPE library collection: PCM6_Riken cell viability assay (AID 1919870); further: nearly all actives have a fitted effect of over 30% in size
Outline: as §1

[10] = Quantitative High-Throughput drug screen in 47 multiple myeloma cell lines against the NCATS MIPE library collection: KMS11_JCRBsus cell viability assay (AID 1919873); further: nearly all actives have a fitted effect of over 50% in size
Outline: as §1

[11] = Quantitative High-Throughput drug screen in 47 multiple myeloma cell lines against the NCATS MIPE library collection: KMS28BM_JCRB cell viability assay (AID 1919874); further: nearly all actives have a fitted effect of over 35% in size
Outline: as §1

[12] = Quantitative High-Throughput drug screen in 47 multiple myeloma cell lines against the NCATS MIPE library collection: LP1_DSMZ cell viability assay (AID 1918982); further: nearly all actives have a fitted effect of over 35% in size
Outline: as §1

[13] = Quantitative High-Throughput drug screen in 47 multiple myeloma cell lines against the NCATS MIPE library collection: L363_DSMZ cell viability assay (AID 1918984); conditions: L363 myeloma viability, CellTiter-Glo ATP luminescence, 48 h; viability (% of control): at 45.8 µM (top of the series); further: nearly all actives have a fitted effect of over 40% in size
Outline: as §1

[14] = Quantitative High-Throughput drug screen in 47 multiple myeloma cell lines against the NCATS MIPE library collection: UTMC2_PLB cell viability assay (AID 1919868); conditions: CellTiter-Glo ATP luminescence, 48 h; viability (% of DMSO control): at 45.8 µM (top of the series); further: nearly all actives have a fitted effect of over 55% in size
Outline: as §1

[15] = Quantitative High-Throughput drug screen in 47 multiple myeloma cell lines against the NCATS MIPE library collection: OPM2_DSMZ cell viability assay (AID 1919872); further: nearly all actives have a fitted effect of over 30% in size
Outline: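 Relative luminescence from CellTiter-Glo served as the viability signal, referenced to DMSO-treated (100%) and cell-free medium (0%) controls. Treatment lasted 48 hours at 37C with 500 cells per well.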

[16] = Quantitative High-Throughput drug screen in 47 multiple myeloma cell lines against the NCATS MIPE library collection: OCIMY5_PLB cell viability assay (AID 1918988); further: nearly all actives have a fitted effect of over 65% in size
Outline: as §1

[17] = Quantitative High-Throughput drug screen in 47 multiple myeloma cell lines against the NCATS MIPE library collection: OPM1_PLB cell viability assay (AID 1918989); further: nearly all actives have a fitted effect of over 40% in size
Outline: as §1

[18] = Quantitative High-Throughput drug screen in 47 multiple myeloma cell lines against the NCATS MIPE library collection: RPMI8226_ATCC cell viability assay (AID 1919871); further: nearly all actives have a fitted effect of over 30% in size
Outline: as §1

[19] = Quantitative High-Throughput drug screen in 47 multiple myeloma cell lines against the NCATS MIPE library collection: OCIMY7_PLB cell viability assay (AID 1918987); conditions: OCI-MY7 myeloma viability, CellTiter-Glo ATP, 48 h; viability (% of DMSO): at 45.8 µM (top of the series); further: nearly all actives have a fitted effect of over 65% in size
Outline: as §1
Potency means the concentration at half of the fitted maximal effect.

SMILES: COc1ccc2c(c1)CC[C@H]1[C@@H]2CC[C@]2(C)[C@@H](NCCCCCCN3C(=O)C=CC3=O)CC[C@H]12
- Potency [1]: inactive
- Potency [2]: inactive
- viability [3]: 134%
- Potency [4]: 20.9 µM (active)
- Potency [5]: inactive
- Potency [6]: inactive
- Potency [7]: inactive
- Potency [8]: inactive
- Potency [9]: inactive
- Potency [10]: inactive
- Potency [11]: inactive

SMILES: Cc1c(-c2cccc3c(CCCOc4cccc5ccccc45)c(C(=O)O)n(Cc4cccnc4)c23)c(COc2ccc(N3CCN([S+](=O)([O-])N(C)C)CC3)cc2)nn1C
- Potency [12]: 18.7 µM (active)
- Potency [13]: inactive
- Potency [3]: 23.5 µM (active)
- Potency [6]: inactive
- Potency [7]: 8.33 µM (active)
- Potency [14]: 20.9 µM (active)
- Potency [8]: 18.7 µM (active)
- Potency [9]: inactive
- Potency [15]: 16.6 µM (active)

SMILES: Cc1cc(-c2ncc(CC(=O)Nc3ccc(-c4cnccn4)cn3)cc2C)ccn1
- Potency [1]: 16.6 µM (active)
- Potency [13]: 14.8 µM (active)
- Potency [16]: 11.8 µM (active)
- Potency [17]: 8.33 µM (active)
- viability [3]: 117%
- Potency [4]: 20.9 µM (active)
- Potency [5]: 14.8 µM (active)
- Potency [6]: 16.6 µM (active)
- Potency [7]: 18.7 µM (active)
- Potency [8]: 18.7 µM (active)
- Potency [10]: 1.87 µM (active)
- Potency [11]: inactive

SMILES: CN(CC=CC#CC(C)(C)C)Cc1cccc2ccccc12
- Potency [1]: inactive
- Potency [2]: inactive
- Potency [10]: inactive
- Potency [11]: inactive

SMILES: Nc1nc(Cl)nc2c1ncn2[C@@H]1O[C@H](CO)[C@@H](O)[C@H]1F
- Potency [1]: 0.0418 µM (active)
- Potency [13]: 0.0526 µM (active)
- Potency [16]: 0.0743 µM (active)
- Potency [17]: 1.48 µM (active)
- Potency [4]: 1.48 µM (active)
- Potency [5]: 0.0235 µM (active)
- Potency [7]: 0.187 µM (active)
- Potency [14]: 0.332 µM (active)
- Potency [8]: 0.418 µM (active)
- Potency [18]: 2.35 µM (active)

SMILES: OC(c1cc(C(F)(F)F)nc2c(C(F)(F)F)cccc12)C1CCCCN1 (stereo not given)
- Potency [1]: 26.4 µM (active)
- Potency [16]: 14.8 µM (active)
- Potency [17]: 18.7 µM (active)
- Potency [3]: 23.5 µM (active)
- Potency [5]: 26.4 µM (active)
- Potency [6]: 14.8 µM (active)
- Potency [7]: 14.8 µM (active)
- Potency [14]: 20.9 µM (active)
- Potency [8]: 23.5 µM (active)
- Potency [9]: 13.2 µM (active)
- Potency [15]: 23.5 µM (active)
- Potency [10]: 11.8 µM (active)

SMILES: CNC(=O)[C@H](Cc1ccccc1)NC(=O)[C@H](CC(C)C)[C@H](CSc1cccs1)C(=O)NO
- Potency [1]: 6.62 µM (active)
- Potency [19]: 14.8 µM (active)
- Potency [17]: inactive
- viability [3]: 98.7%
- Potency [5]: 7.43 µM (active)
- Potency [6]: 9.35 µM (active)
- Potency [8]: 16.6 µM (active)
- Potency [9]: 13.2 µM (active)
- Potency [15]: 18.7 µM (active)

SMILES: C#C[C@]1(O)CC[C@H]2[C@H]3CCc4cc(OC)ccc4[C@H]3CC[C@@]21C
- Potency [1]: inactive
- Potency [13]: inactive
- Potency [17]: 16.6 µM (active)
- Potency [5]: 16.6 µM (active)
- Potency [6]: 14.8 µM (active)
- Potency [7]: 16.6 µM (active)
- Potency [15]: inactive

SMILES: O=C1CN2Cc3c(ccc(Cl)c3Cl)N=C2N1
- Potency [1]: 23.5 µM (active)
- Potency [13]: inactive
- Potency [16]: 23.5 µM (active)
- Potency [17]: 13.2 µM (active)
- Potency [14]: inactive
- Potency [8]: 20.9 µM (active)
- Potency [18]: 18.7 µM (active)

SMILES: CNC(=O)[C@H](CC1=CN=C2C=CCC=C12)NC(=O)[C@@H](CC(=O)NO)CC(C)C
- Potency [12]: inactive
- Potency [13]: 0.059 µM (active)
- Potency [17]: inactive
- viability [3]: 109%
- Potency [14]: 18.7 µM (active)
- Potency [15]: inactive
- Potency [11]: 5.9 µM (active)

SMILES: Cc1ccc(S(=O)(=O)OCC(=O)Nc2ccc(C(=O)O)c(O)c2)cc1
- Potency [16]: 18.7 µM (active)
- viability [3]: 102%
- Potency [5]: 3.72 µM (active)
- Potency [6]: 7.43 µM (active)
- Potency [7]: 16.6 µM (active)
- Potency [14]: 9.35 µM (active)
- Potency [8]: 20.9 µM (active)
- Potency [9]: 20.9 µM (active)
- Potency [18]: inactive
- Potency [15]: inactive
- Potency [10]: inactive
- Potency [11]: inactive

SMILES: O=[N+]([O-])c1ccc(Nc2ccccc2-c2ccccc2)c2nonc12
- Potency [13]: 16.6 µM (active)
- Potency [2]: inactive
- Potency [19]: 18.7 µM (active)
- Potency [8]: 20.9 µM (active)

SMILES: Cc1ccc(C(=O)N(CCCN)[C@@H](c2oc3cc(Cl)ccc3c(=O)c2Cc2ccccc2)C(C)C)cc1
- Potency [2]: inactive
- Potency [16]: inactive
- Potency [4]: 20.9 µM (active)
- Potency [9]: 9.35 µM (active)
- Potency [15]: inactive
- Potency [10]: inactive

SMILES: Cc1cc(CS(=O)(=O)c2ccccc2)cc(OCc2ccc(CN3CCC[C@H]3CO)cc2)c1
- Potency [13]: 8.33 µM (active)
- Potency [2]: inactive
- Potency [17]: 20.9 µM (active)
- Potency [7]: 0.296 µM (active)
- Potency [15]: inactive
- Potency [11]: inactive

SMILES: C[C@H]1[C@H](O)O[C@@H]2O[C@@]3(C)CC[C@@H]4[C@H](C)CC[C@@H]1[C@@]24OO3
- Potency [13]: 2.35 µM (active)
- Potency [19]: 1.18 µM (active)
- Potency [16]: 5.26 µM (active)
- Potency [17]: 11.8 µM (active)
- Potency [5]: 3.72 µM (active)
- Potency [6]: 3.72 µM (active)
- Potency [7]: 1.48 µM (active)
- Potency [8]: 2.35 µM (active)
- Potency [10]: 1.66 µM (active)
- Potency [11]: 13.2 µM (active)

SMILES: CCC(c1ccc(O)cc1)C(CC)c1ccc(O)cc1 (stereo not given)
- Potency [13]: inactive
- Potency [16]: 3.32 µM (active)
- Potency [4]: 3.32 µM (active)
- Potency [7]: inactive
- Potency [8]: inactive
- Potency [18]: inactive
- Potency [15]: inactive

SMILES: N#Cc1ccc(Oc2ccc3c(c2)COB3O)cc1
- Potency [1]: inactive
- Potency [5]: 16.6 µM (active)
- Potency [8]: 20.9 µM (active)
- Potency [15]: inactive
- Potency [11]: inactive

SMILES: C[C@@H](N)c1ccc(C(=O)Nc2ccnc3[nH]ccc23)cc1
- Potency [13]: 20.9 µM (active)
- Potency [2]: 20.9 µM (active)
- Potency [16]: 23.5 µM (active)
- Potency [4]: 16.6 µM (active)
- Potency [5]: 20.9 µM (active)
- Potency [6]: 20.9 µM (active)
- Potency [7]: 26.4 µM (active)
- Potency [14]: 16.6 µM (active)
- Potency [8]: 26.4 µM (active)
- Potency [9]: 16.6 µM (active)
- Potency [18]: inactive
- Potency [15]: inactive
